According to the supplement of paper PMC7411054:
Where a name gives a salt, the structure may show the parent alone.

Legend:
Experiment in all cases: phenotypically active (imaging signature differs from DMSO and reproducible) at any of 0.3-9 uM (binary (1 = active, 0 = inactive)); higher = active
Conditions in all cases: treatment time: 24 h
A549-ACTB-RAB5A = system: A549-ACTB-RAB5A
Method in brief: (§1)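 Fifteen gene-edited A549, HepG2 and WPMY1 reporter lines (BFP segmentation plus GFP and RFP/FusionRed markers) were treated at 0.3, 1, 3 or 9 µM for 24 h, four wells each, then imaged live. Live-cell features per well were normalised to DMSO control wells. Deviation required ≥3 of 4 wells beyond the 95th percentile of DMSO Euclidean distances, and reproducibility required median replicate Pearson correlation above the 95th percentile of non-replicates. Phenotypic activity needed both criteria.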

A549-CANX-COX4 = system: A549-CANX-COX4
Method in brief: as §1

A549-GM130-SQSTM1 = system: A549-GM130-SQSTM1
Method in brief: as §1

A549-TP53BP1-CLTA = system: A549-TP53BP1-CLTA
Method in brief: as §1

A549-TUBA1B-RELA = system: A549-TUBA1B-RELA
Method in brief: as §1

HepG2-ACTB-RAB5A = system: HepG2-ACTB-RAB5A
Method in brief: as §1

HepG2-CANX-COX4 = system: HepG2-CANX-COX4
Method in brief: as §1

HepG2-GM130-SQSTM1 = system: HepG2-GM130-SQSTM1
Method in brief: as §1

HepG2-TP53BP1-CLTA = system: HepG2-TP53BP1-CLTA
Method in brief: as §1

HepG2-TUBA1B-RELA = system: HepG2-TUBA1B-RELA
Method in brief: as §1

WPMY1-ACTB-RAB5A = system: WPMY1-ACTB-RAB5A
Method in brief: as §1

WPMY1-CANX-COX4 = system: WPMY1-CANX-COX4
Method in brief: as §1

WPMY1-GM130-SQSTM1 = system: WPMY1-GM130-SQSTM1
Method in brief: as §1

WPMY1-TP53BP1-CLTA = system: WPMY1-TP53BP1-CLTA
Method in brief: as §1

WPMY1-TUBA1B-RELA = system: WPMY1-TUBA1B-RELA
Method in brief: as §1

Measured: phenotypically active

Cc1ccc(-c2csc3ncnc(SCCC(=O)O)c23)cc1
inactive: A549-ACTB-RAB5A 0 | A549-CANX-COX4 0 | A549-GM130-SQSTM1 0 | A549-TP53BP1-CLTA 0 | A549-TUBA1B-RELA 0 | HepG2-ACTB-RAB5A 0 | HepG2-CANX-COX4 0 | HepG2-GM130-SQSTM1 0 | HepG2-TP53BP1-CLTA 0 | HepG2-TUBA1B-RELA 0 | WPMY1-ACTB-RAB5A 0 | WPMY1-CANX-COX4 0 | WPMY1-GM130-SQSTM1 0 | WPMY1-TP53BP1-CLTA 0 | WPMY1-TUBA1B-RELA 0

COC(=O)[C@H]1[C@H]2C[C@H]3c4[nH]c5ccccc5c4CCN3C[C@@H]2CC[C@@H]1O [Corynanthine hydrochloride]
inactive: A549-ACTB-RAB5A 0 | A549-CANX-COX4 0 | A549-GM130-SQSTM1 0 | A549-TP53BP1-CLTA 0 | A549-TUBA1B-RELA 0 | HepG2-ACTB-RAB5A 0 | HepG2-CANX-COX4 0 | HepG2-GM130-SQSTM1 0 | HepG2-TP53BP1-CLTA 0 | HepG2-TUBA1B-RELA 0 | WPMY1-ACTB-RAB5A 0 | WPMY1-CANX-COX4 0 | WPMY1-GM130-SQSTM1 0 | WPMY1-TP53BP1-CLTA 0 | WPMY1-TUBA1B-RELA 0

N#Cc1ccc(C(c2ccc(C#N)cc2)n2cncn2)cc1 [Letrozole]
inactive: A549-ACTB-RAB5A 0 | A549-CANX-COX4 0 | A549-GM130-SQSTM1 0 | A549-TP53BP1-CLTA 0 | A549-TUBA1B-RELA 0 | HepG2-ACTB-RAB5A 0 | HepG2-CANX-COX4 0 | HepG2-GM130-SQSTM1 0 | HepG2-TP53BP1-CLTA 0 | HepG2-TUBA1B-RELA 0 | WPMY1-ACTB-RAB5A 0 | WPMY1-CANX-COX4 0 | WPMY1-GM130-SQSTM1 0 | WPMY1-TP53BP1-CLTA 0 | WPMY1-TUBA1B-RELA 0

O=P(O)(O)C(O)(Cc1cccnc1)P(=O)(O)O [risedronate]
inactive: A549-ACTB-RAB5A 0 | A549-CANX-COX4 0 | A549-GM130-SQSTM1 0 | A549-TP53BP1-CLTA 0 | A549-TUBA1B-RELA 0 | HepG2-ACTB-RAB5A 0 | HepG2-CANX-COX4 0 | HepG2-GM130-SQSTM1 0 | HepG2-TP53BP1-CLTA 0 | HepG2-TUBA1B-RELA 0 | WPMY1-ACTB-RAB5A 0 | WPMY1-CANX-COX4 0 | WPMY1-GM130-SQSTM1 0 | WPMY1-TP53BP1-CLTA 0 | WPMY1-TUBA1B-RELA 0

Cc1n[nH]c(=O)[nH]c1=O [Azathymine, 6]
inactive: A549-ACTB-RAB5A 0 | A549-CANX-COX4 0 | A549-GM130-SQSTM1 0 | A549-TP53BP1-CLTA 0 | A549-TUBA1B-RELA 0 | HepG2-ACTB-RAB5A 0 | HepG2-CANX-COX4 0 | HepG2-GM130-SQSTM1 0 | HepG2-TP53BP1-CLTA 0 | HepG2-TUBA1B-RELA 0 | WPMY1-ACTB-RAB5A 0 | WPMY1-CANX-COX4 0 | WPMY1-GM130-SQSTM1 0 | WPMY1-TP53BP1-CLTA 0 | WPMY1-TUBA1B-RELA 0

CC(C)(Sc1ccc(CCN(CCCCC2CCCCC2)C(=O)NC2CCCCC2)cc1)C(=O)O
inactive: A549-ACTB-RAB5A 0 | A549-CANX-COX4 0 | A549-GM130-SQSTM1 0 | A549-TP53BP1-CLTA 0 | A549-TUBA1B-RELA 0 | HepG2-ACTB-RAB5A 0 | HepG2-CANX-COX4 0 | HepG2-GM130-SQSTM1 0 | HepG2-TP53BP1-CLTA 0 | HepG2-TUBA1B-RELA 0 | WPMY1-ACTB-RAB5A 0 | WPMY1-CANX-COX4 0 | WPMY1-GM130-SQSTM1 0 | WPMY1-TP53BP1-CLTA 0 | WPMY1-TUBA1B-RELA 0

NS(=O)(=O)c1cc(C2(O)NC(=O)c3ccccc32)ccc1Cl (stereo not given) [chlorthalidone]
inactive: A549-ACTB-RAB5A 0 | A549-CANX-COX4 0 | A549-GM130-SQSTM1 0 | A549-TP53BP1-CLTA 0 | A549-TUBA1B-RELA 0 | HepG2-ACTB-RAB5A 0 | HepG2-CANX-COX4 0 | HepG2-GM130-SQSTM1 0 | HepG2-TP53BP1-CLTA 0 | HepG2-TUBA1B-RELA 0 | WPMY1-ACTB-RAB5A 0 | WPMY1-CANX-COX4 0 | WPMY1-GM130-SQSTM1 0 | WPMY1-TP53BP1-CLTA 0 | WPMY1-TUBA1B-RELA 0

COc1ccc([C@@H]2CC(=O)c3c(O)cc(O[C@@H]4O[C@H](CO[C@@H]5O[C@@H](C)[C@H](O)[C@@H](O)[C@H]5O)[C@@H](O)[C@H](O)[C@H]4O)cc3O2)cc1O [Hesperidin]
inactive: A549-ACTB-RAB5A 0 | A549-CANX-COX4 0 | A549-GM130-SQSTM1 0 | A549-TP53BP1-CLTA 0 | A549-TUBA1B-RELA 0 | HepG2-ACTB-RAB5A 0 | HepG2-CANX-COX4 0 | HepG2-GM130-SQSTM1 0 | HepG2-TP53BP1-CLTA 0 | HepG2-TUBA1B-RELA 0 | WPMY1-ACTB-RAB5A 0 | WPMY1-CANX-COX4 0 | WPMY1-GM130-SQSTM1 0 | WPMY1-TP53BP1-CLTA 0 | WPMY1-TUBA1B-RELA 0

CCCCCN(C)CCC(O)(P(=O)(O)O)P(=O)(O)O [ibandronate]
inactive: A549-ACTB-RAB5A 0 | A549-CANX-COX4 0 | A549-GM130-SQSTM1 0 | A549-TP53BP1-CLTA 0 | A549-TUBA1B-RELA 0 | HepG2-ACTB-RAB5A 0 | HepG2-CANX-COX4 0 | HepG2-GM130-SQSTM1 0 | HepG2-TP53BP1-CLTA 0 | HepG2-TUBA1B-RELA 0 | WPMY1-ACTB-RAB5A 0 | WPMY1-CANX-COX4 0 | WPMY1-GM130-SQSTM1 0 | WPMY1-TP53BP1-CLTA 0 | WPMY1-TUBA1B-RELA 0

O=C(O)c1cc(/N=N/c2ccc(S(=O)(=O)Nc3ccccn3)cc2)ccc1O [Sulfasalazine]
inactive: A549-ACTB-RAB5A 0 | A549-CANX-COX4 0 | A549-GM130-SQSTM1 0 | A549-TP53BP1-CLTA 0 | A549-TUBA1B-RELA 0 | HepG2-ACTB-RAB5A 0 | HepG2-CANX-COX4 0 | HepG2-GM130-SQSTM1 0 | HepG2-TP53BP1-CLTA 0 | HepG2-TUBA1B-RELA 0 | WPMY1-ACTB-RAB5A 0 | WPMY1-CANX-COX4 0 | WPMY1-GM130-SQSTM1 0 | WPMY1-TP53BP1-CLTA 0 | WPMY1-TUBA1B-RELA 0

CC(C)c1ccc(CC(=O)N2CCC[C@@H](c3cccc(OC(C)(C)C(=O)O)c3)C2)cc1
inactive: A549-ACTB-RAB5A 0 | A549-CANX-COX4 0 | A549-GM130-SQSTM1 0 | A549-TP53BP1-CLTA 0 | A549-TUBA1B-RELA 0 | HepG2-ACTB-RAB5A 0 | HepG2-CANX-COX4 0 | HepG2-GM130-SQSTM1 0 | HepG2-TP53BP1-CLTA 0 | HepG2-TUBA1B-RELA 0 | WPMY1-ACTB-RAB5A 0 | WPMY1-CANX-COX4 0 | WPMY1-GM130-SQSTM1 0 | WPMY1-TP53BP1-CLTA 0 | WPMY1-TUBA1B-RELA 0

N[C@@H](Cc1ccc(O)c(O)c1)C(=O)O [levodopa]
inactive: A549-ACTB-RAB5A 0 | A549-CANX-COX4 0 | A549-GM130-SQSTM1 0 | A549-TP53BP1-CLTA 0 | A549-TUBA1B-RELA 0 | HepG2-ACTB-RAB5A 0 | HepG2-CANX-COX4 0 | HepG2-GM130-SQSTM1 0 | HepG2-TP53BP1-CLTA 0 | HepG2-TUBA1B-RELA 0 | WPMY1-ACTB-RAB5A 0 | WPMY1-CANX-COX4 0 | WPMY1-GM130-SQSTM1 0 | WPMY1-TP53BP1-CLTA 0 | WPMY1-TUBA1B-RELA 0
